# Screens: PubChem BioAssay, NMMLSC
# Only some compounds are listed: those with a hit (about 1.2% of all), similar ones and a draw of the others.
# RGS4-Gao reg: human RGS4-Galphao interaction regulation; P09471; Multiplexed bead flow cytometry, RGS4-Galphao binding; actives lie on both sides; binding response (% of control), % at 10 µM; 0.33% of 220,000 active; in the data active = binding response below about 49% or above about 150%; inactive = in between;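 also: fluorescent Galphao activated with aluminum fluoride binding bead-coupled RGS4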
# Target sequence (P09471 whole entry, looked up): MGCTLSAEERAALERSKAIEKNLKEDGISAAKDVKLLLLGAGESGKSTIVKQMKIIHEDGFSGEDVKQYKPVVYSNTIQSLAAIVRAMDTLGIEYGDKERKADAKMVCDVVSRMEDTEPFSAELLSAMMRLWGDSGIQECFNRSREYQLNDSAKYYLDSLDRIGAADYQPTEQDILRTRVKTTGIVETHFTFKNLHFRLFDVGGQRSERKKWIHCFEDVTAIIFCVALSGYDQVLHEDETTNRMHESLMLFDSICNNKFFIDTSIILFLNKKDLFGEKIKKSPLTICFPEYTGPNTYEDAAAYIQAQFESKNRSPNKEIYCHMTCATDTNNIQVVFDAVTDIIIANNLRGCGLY
# RGS7-Gao reg: regulators of human RGS7-Galphao interaction; Multiplexed bead flow cytometry, RGS7-Galphao binding; actives lie on both sides; binding response (% of control), % at 10 µM; 0.35% of 220,000 active; in the data active = binding response below about 49% or above about 150%; inconclusive = no clear call, values can overlap the other calls; inactive = in between;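 also: fluorescent Galphao held in activated GDP-AlF4 state binding bead-coupled RGS7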
# Avidin bead fluor: compound fluoresces at 488/530 nm on avidin beads. compound fluorescence 488/530 nm, flow cytometry; hits give high values. fluorescence (KMESF) at 10 µM. 0.38% of 220,000 active. AID 1775; in the data active = fluorescence above about 47
# GSH fluor: compound fluoresces at 488/530 nm on GSH beads. GSH beads flow cytometry, compound fluorescence 488/530 nm; hits give high values. AID 1776. fluorescence (KMESF) at 10 µM. 0.25% of 190,000 active; in the data active = fluorescence above about 89;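 also: glutathione beads carrying GST-tagged Bcl family fusion proteins plus one bare bead set; values are compound well signal with DMSO vehicle wells as background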
# RGS8-Gao: human RGS8-Galphao interaction regulation | 0.34% of 220,000 active | multiplexed bead flow cytometry, RGS8-Galphao binding; actives lie on both sides | P09471 | AID 1423 | response (percent of control binding), % at 10 µM; in the data active = response below about 60% or above about 140%; inactive = in between;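 also: Galphao activated as the GDP aluminium fluoride complex binding bead-coupled RGS8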
# RGS16-Gao: RGS16-Galphao interaction regulator (human). O15492+P09471. bead-based flow cytometry RGS16-Galphao binding, fluorescence; actives lie on both sides. binding response (% of control), % at 10 µM. 0.38% of 220,000 active;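 also: Galphao activated by GDP with aluminum fluoride before binding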
# Target sequence (O15492 whole entry, looked up): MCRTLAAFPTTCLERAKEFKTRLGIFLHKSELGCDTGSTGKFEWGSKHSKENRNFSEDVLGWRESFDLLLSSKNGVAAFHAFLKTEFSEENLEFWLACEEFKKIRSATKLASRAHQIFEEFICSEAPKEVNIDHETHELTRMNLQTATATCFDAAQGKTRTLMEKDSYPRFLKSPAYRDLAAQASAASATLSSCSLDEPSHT
# Target sequence (P09471 whole entry, looked up): as the sequence (P09471 whole entry, looked up) above
# RGS4-Gao HTS: regulators of human RGS4-Galphao interaction; shares compounds with RGS16-Gao; multiplexed bead flow cytometry, RGS–Galpha-o binding; RGS4–Galpha-o binding response, % at 10 µM; 99% of 1,600 active; AID 1504;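 also: fluorescently labeled Galpha-o bound to GDP with aluminium fluoride binding biotinylated RGS beads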
# Biotin-avidin: interferes with biotinylated probe binding to avidin beads | shares compounds with RGS16-Gao | streptavidin beads, fluorescein-biotin binding, flow cytometry | inhibition, % at 10 µM | 1,700 tested, under 10 active | AID 1783;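 active = inhibition above 50%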;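 also: median green fluorescence of gated singlet beads compared with DMSO control wells; 0% = DMSO wells and 100% = complete loss of bead fluorescence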
# RGS8-Gao confirm: confirmation of regulators of human RGS8-Galphao interaction; bead-based flow cytometry RGS8-Galphao binding, fluorescence; actives lie on both sides; binding response (% of control), % at 10 µM; shares compounds with RGS16-Gao; 3% of 1,700 active; AID 1836; in the data active = binding response below about 72% or above about 130%; inactive = in between;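 also: Galphao activated as GDP AlF4 complex before binding bead RGS8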
# RGS7-Gao single: confirmation of regulators of human RGS7-Galphao interaction; shares compounds with RGS16-Gao; bead-based flow cytometry RGS7-Galphao binding; actives lie on both sides; response (percent of control binding), % at 10 µM; 7.8% of 1,700 active; AID 1837; in the data active = response below about 75% or above about 130%; inactive = in between;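 also: fluorescent Galphao activated with GDP and aluminum fluoride binding bead-coupled RGS7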
# RGS16-Gao single: confirmation of regulators of human RGS16-Galphao interaction; response (% of control binding), % at 10 µM; AID 1838; 4% of 1,700 active; shares compounds with RGS16-Gao; bead-based flow cytometry, RGS16-Galphao binding; actives lie on both sides; in the data active = response below about 74% or above about 130%; inactive = in between;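 also: Galphao activated as the GDP aluminium fluoride complex binding bead-coupled RGS16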
# RGS4-Gao single: RGS4-Galphao interaction regulation, single point confirmation; shares compounds with RGS16-Gao; binding response (% of control), % at 10 µM; 4% of 1,700 active; RGS4-Galphao binding, multiplexed bead flow cytometry; actives lie on both sides; in the data active = binding response below about 74% or above about 130%; inactive = in between
# RGS19-Gao conf: confirmation of regulators of human RGS19-Galphao interaction. shares compounds with RGS16-Gao. bead-based flow cytometry RGS19-Galphao binding; actives lie on both sides. response (percent of control binding), % at 10 µM. 5% of 1,700 active. AID 1841; in the data active = response below about 50% or above about 160%; inactive = in between;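 also: 100% = no compound control and 0% = blank background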
# * = called active by the depositor; ? = inconclusive; . = no result shown; [ ] = dose if it differs, or a comment. Unless noted, no rule for the calls is given here.
SMILES,RGS4-Gao reg,RGS7-Gao reg,Avidin bead fluor,GSH fluor,RGS8-Gao,RGS16-Gao,Biotin-avidin,RGS8-Gao confirm,RGS7-Gao single,RGS16-Gao single,RGS4-Gao single,RGS19-Gao conf,others
CCOC(=O)C(NC(=O)c1ccccc1)=C(C)C,103.2,101.7,6,47,104.5,102.6,.,.,.,.,.,.,
O=S(=O)(c1ccc(F)cc1)N1CCN(c2ncnc3c2cnn3-c2ccccc2)CC1,128.6,121.6,13,14,141.9*[activator],301.1,-0.4,95.8,88.7,95.2,94.7,107.3,RGS4-Gao HTS=128.6*
Cn1nc(C(=O)OCC(=O)Nc2ccc3ccccc3c2)c2ccccc2c1=O,96.7,97.7,24,15,96.6,102.5,.,.,.,.,.,.,
COc1ccc(-c2noc(Cc3ccc(Cl)cc3)n2)cc1OC,109.2,166.5*[activator],67*,28,98.4,93.2,-0.9,102.5,99.1,100.8,101.2,101.8,RGS4-Gao HTS=109.2*
CCCc1nnc(NS(=O)(=O)c2ccc(OC)cc2)s1,100.7,102.7,8,28,95.1,81.2,.,.,.,.,.,.,
CC(C)OCCCN1C=C2C(=O)C(C)(OC(=O)CCc3ccccc3)C(=O)C=C2C=C1c1ccc(C#N)cc1 (configuration not stated),95.6,?,9,.,96.1,98.8,.,.,.,.,.,.,
CCOC(=O)c1sc(-c2cccc(C(F)(F)F)c2)nc1O,97.0,?,7,.,75.0,96.2,0.3,99.8,94.0,100.5,98.3,90.2,
COc1cccc(OC)c1OCCCN1CCOCC1,102.0,99.3,11,16,100.8,103.7,.,.,.,.,.,.,
CCCn1c(N)nc2ccccc21,115.3,114.6,8,14,144.3*[activator],369.5,2.3,104.1,104.0,108.9,103.6,103.8,RGS4-Gao HTS=115.3*
Cc1ccc(S(=O)(=O)Nc2cccc(-c3ccc4nnc(C)n4n3)c2)s1,100.8,?,8,9,100.8,103.8,.,.,.,.,.,.,
O=C(N/N=C/c1cc2c3c(c1O)CCCN3CCC2)c1ccccc1O,25.0*,14.8*,1,9,42.8*,-13.4,-4.3,88.5,83.6,85.2,86.2,104.0,
OC(c1ccc(Cl)cc1)C(O)c1nc2ccccc2[nH]1 (configuration not stated),120.5,108.9,4,60,140.7*[activator],303.1,.,.,.,.,.,.,RGS4-Gao HTS=120.5*
N#CC(c1ccccc1)N(CCCCl)C(=O)c1ccc(Br)cc1 (configuration not stated),96.6,100.2,5,13,85.9,45.4,.,.,.,.,.,.,
Cc1c(/C=C/C(=O)c2ccc(C(C)C)cc2)cnn1C,106.5,110.1,12,14,106.7,105.2,.,.,.,.,.,.,
CCn1c(SCC(=O)Nc2nnc(C)s2)nnc1-c1ccncc1,.,.,.,16,.,.,-1.1,100.3,96.0,96.4,99.0,91.3,
COc1cc(-c2cc(C(=O)O)c3cc4c(cc3n2)OCCO4)cc(OC)c1OC,.,.,.,30,.,.,2.0,99.9,101.0,99.2,101.3,104.8,
O=C(CN(Cc1ccccc1)S(=O)(=O)c1ccc2c(c1)OCCO2)Nc1ccc2c(c1)OCCO2,184.4*[activator],261.0*[activator],95*,74,135.6,477.8,-1.6,100.9,100.4,97.9,101.4,93.0,
COC(=O)CCCNC(=O)c1ccccn1,119.7,231.1*[activator],229*,7,92.9,112.8,4.4,93.6,86.0,90.1,88.4,126.5,RGS4-Gao HTS=119.7*
COCCNC(=S)NNc1cccc(C(=O)O)c1,98.9,90.4,6,19,98.2,97.2,.,.,.,.,.,.,
Cc1ccc(-n2c(C)n[nH]c2=S)cc1,114.5,118.8,16,9,118.2,183.3*[activator],0.6,110.9,130.0*[activator],108.0,111.2,114.0,RGS4-Gao HTS=114.5*
Nc1ccc(S(=O)(=O)C(F)(F)F)cc1N,95.6,?,9,16,99.8,98.9,.,.,.,.,.,.,
O=C(NN=C1CCCCCC1)c1ccc(Br)o1,115.2,119.6,13,8,140.8*[activator],326.8*[activator],-0.9,113.2,115.5,114.9,110.6,123.6,RGS4-Gao HTS=115.2*
CCn1c(/C=C/N(C(C)=O)c2ccccc2)[n+](CC)c2ccc(Cl)cc21,105.7,98.9,7,10,101.5,104.9,.,.,.,.,.,.,
O=C(CSC1=NCCS1)N1CCN(c2ccccc2)CC1,90.0,94.2,4,25,89.9,78.3,.,.,.,.,.,.,
Cc1ccc(N/C=C(/C#N)c2ccsc2)cc1,102.2,99.9,12,26,102.1,102.5,.,.,.,.,.,.,
SMILES,RGS4-Gao reg,RGS7-Gao reg,Avidin bead fluor,GSH fluor,RGS8-Gao,RGS16-Gao,Biotin-avidin,RGS8-Gao confirm,RGS7-Gao single,RGS16-Gao single,RGS4-Gao single,RGS19-Gao conf,others
CCC(C)NS(=O)(=O)c1ccc(F)c(C(=O)Nc2c(F)cc(F)cc2Br)c1 (configuration not stated),98.1,98.6,13,15,100.4,98.1,.,.,.,.,.,.,
COC(=O)c1cc(C)sc1NC(=O)c1cccnc1,.,.,.,46,.,.,2.5,99.6,101.3,98.9,100.3,99.2,
COc1ccc2cc(CCNC(=O)C3CCCC3)c(=O)[nH]c2c1,110.8,108.8,4,25,146.6*[activator],227.7,0.4,104.6,101.1,106.6,104.0,110.3,RGS4-Gao HTS=110.8*
COc1ccc(NC(=S)N2CCNC(=O)C2CC(=O)Nc2cccc(Cl)c2C)cc1 (configuration not stated),94.8,94.3,8,9,78.8,9.7*,-0.5,95.2,94.5,93.7,95.8,92.0,RGS4-Gao HTS=94.8*
CCc1ccc(/C=C2/C(=O)N(CC)C(=S)N2C)s1,197.7*[activator],198.8*[activator],2,11,170.2*[activator],112.7,-0.5,104.5,105.5,104.7,103.2,95.2,
Cc1ncsc1CCOC(=O)C1C2CC3CC(C2)CC1C3 (configuration not stated),91.9,93.7,1,9,72.5,21.6*,1.8,99.9,95.2,94.2,93.3,104.7,RGS4-Gao HTS=91.9*
COc1cc(C(=O)NNC(=S)Nc2ccc(S(N)(=O)=O)cc2)cc(OC)c1OC,89.9,97.6,8,19,82.7,83.8,.,.,.,.,.,.,
CN(C(=O)CC1C(=O)NCCN1Cc1ccc(F)c(F)c1)C1CCOCC1 (configuration not stated),97.5,95.8,4,8,96.8,98.4,.,.,.,.,.,.,
COc1cc(-c2cc(C(=O)NN3CCN(C)CC3)c3ccccc3n2)cc(OC)c1OC,110.5,108.8,14,5,133.2,281.8*[activator],0.4,101.4,103.8,102.2,102.1,103.3,RGS4-Gao HTS=110.5*
